Laboratory results from the OligoGym collection.

What follows are sequences tested against ZNF219 (assay: pooled miR-30 sensor sort-seq; sequence = guide strand). Details: shRNA.
Note: reference of the scale not given here.

**Q.** Which sensor-assay potency score (higher = more potent) does the source give for TACTTGAGCGAGCCGGACTGGG here?
**A.** -1.26

**Q.** For TAGAGTTGAAGCGGAAGCGCTT, which sensor-assay potency score (higher = more potent) is on record?
**A.** -0.695

**Q.** How did the sensor-assay potency score (higher = more potent) turn out when TTGAGGTGATGTGCTGAGCGGA was run?
**A.** -0.983

**Q.** For TTTATTGGGGACACGACTCTGC, which sensor-assay potency score (higher = more potent) is on record?
**A.** 0.537

**Q.** Which sensor-assay potency score (higher = more potent) does the source give for TGTAGGTGATACTTGAGCGAGC here?
**A.** -0.911

**Q.** Which sensor-assay potency score (higher = more potent) does the source give for TCGCAGATGCACTTTGAGGTGA here?
**A.** -0.383

**Q.** With TTGCCTTTGCAGTAGGGGCAAC as the sequence, how does the sensor-assay potency score (higher = more potent) read?
**A.** -1.2

**Q.** TCCAACTCCAGCAACAGGCGTG was tested. Which sensor-assay potency score (higher = more potent) did it give?
**A.** -0.967

**Q.** How did the sensor-assay potency score (higher = more potent) turn out when TAGTAGCGCGCGCTCTTCCAAC was run?
**A.** -1.67

What follows are sequences tested against ZNF233 in the same assay as above. Details: shRNA.

**Q.** For ATGTACACAACTTCTCTCCTGG, which sensor-assay potency score (higher = more potent) is on record?
**A.** -0.0529

**Q.** Which sensor-assay potency score (higher = more potent) does the source give for TATCCTGTCACTTACTTCCCAT here?
**A.** -0.636

**Q.** With TTTAGCAACTTGGACCTCTTGC as the sequence, how does the sensor-assay potency score (higher = more potent) read?
**A.** 0.0723

**Q.** TTAATCTTACTTCTTGAAGGGT was tested. Which sensor-assay potency score (higher = more potent) did it give?
**A.** -0.195

**Q.** With TATCTCATTTTGATTCTTGTGT as the sequence, how does the sensor-assay potency score (higher = more potent) read?
**A.** 0.251

**Q.** With TTTGCTGACACCTACTCTGATA as the sequence, how does the sensor-assay potency score (higher = more potent) read?
**A.** -0.77

**Q.** Which sensor-assay potency score (higher = more potent) does the source give for TCTTGTGTCCTGAACACCCATC here?
**A.** -0.866

**Q.** How did the sensor-assay potency score (higher = more potent) turn out when TTAATTTACTTGTAAATTGTTC was run?
**A.** -0.905

**Q.** TAATCTTACTTCTTGAAGGGTA was tested. Which sensor-assay potency score (higher = more potent) did it give?
**A.** 0.461

**Q.** For TATTAGGTCTTGATTACTGGTT, which sensor-assay potency score (higher = more potent) is on record?
**A.** -0.618

**Q.** With TTTACTTGTAAATTGTTCCCAT as the sequence, how does the sensor-assay potency score (higher = more potent) read?
**A.** 0.845

**Q.** For TTCTTGTGTCCTGAACACCCAT, which sensor-assay potency score (higher = more potent) is on record?
**A.** -0.736

Each sequence was assayed against ZNF24 in the same assay as above. Details: shRNA.

**Q.** How did the sensor-assay potency score (higher = more potent) turn out when TAATGCTGAAGGAAGCTCCTGC was run?
**A.** 0.616

**Q.** Which sensor-assay potency score (higher = more potent) does the source give for TGGATGATGATCTCGAACCCAA here?
**A.** -0.874

**Q.** TAGTGCTCCATTTTCAGTCCTA was tested. Which sensor-assay potency score (higher = more potent) did it give?
**A.** 0.194

**Q.** How did the sensor-assay potency score (higher = more potent) turn out when TTTCTCTTTCTTTCAAACCTGC was run?
**A.** 0.00433

**Q.** With TCTTCTACTAGTACTTCCCGTT as the sequence, how does the sensor-assay potency score (higher = more potent) read?
**A.** 0.168

**Q.** TTCTGCATTGTGTCTTCTCTGA was tested. Which sensor-assay potency score (higher = more potent) did it give?
**A.** 0.000948

**Q.** AAAAATTTGAGGAACACCCATA was tested. Which sensor-assay potency score (higher = more potent) did it give?
**A.** -0.922

**Q.** For TTCACTCTCCAAATCCTCCAGC, which sensor-assay potency score (higher = more potent) is on record?
**A.** -0.297

**Q.** Which sensor-assay potency score (higher = more potent) does the source give for TTTGTGTGCGTCTCTGGCCTGA here?
**A.** -0.444

**Q.** For TAAAAATTTGAGGAACACCCAT, which sensor-assay potency score (higher = more potent) is on record?
**A.** -0.488

**Q.** TTGAGGAACACCCATACTGAGA was tested. Which sensor-assay potency score (higher = more potent) did it give?
**A.** -1.26

**Q.** TAAGTATTGAATCTTCTTCCAC was tested. Which sensor-assay potency score (higher = more potent) did it give?
**A.** -0.673

The sequences below were run against ZNF250 in the same assay as above. Details: shRNA.

**Q.** For TTACTAAGGACTGAGCTCTGGC, which sensor-assay potency score (higher = more potent) is on record?
**A.** 0.163

**Q.** TGTCTTGTTGTGTACAGGCTGT was tested. Which sensor-assay potency score (higher = more potent) did it give?
**A.** -0.552

**Q.** TACACTGCACACATAGGGCTTC was tested. Which sensor-assay potency score (higher = more potent) did it give?
**A.** -0.55

**Q.** How did the sensor-assay potency score (higher = more potent) turn out when TTGTCTGAGTAGTCACTCCACA was run?
**A.** -0.51

**Q.** How did the sensor-assay potency score (higher = more potent) turn out when TTAACAGAGACTTCTCTTGGGC was run?
**A.** -0.0398

**Q.** TGTATGTATCTTGTGATGCTGA was tested. Which sensor-assay potency score (higher = more potent) did it give?
**A.** -0.256

**Q.** How did the sensor-assay potency score (higher = more potent) turn out when TTTTGTGACACTGAATCGCCAA was run?
**A.** 0.484
